From the supplement of paper PMC4894684
Values joined by “and” are separate entries in the source; they are usually repeats but may differ in a detail not shown here. Identical values can stand only once. Counter-ions that a name gives are not always drawn. ± gives the standard deviation of the averaged measurements. Screen size: about 1,000 compounds; about 15 (2%) showed an effect of 50% or more. This is one part of a sample in which strong results are shown more often than they occur.

tested on: HFF; assay: uninfected host cell viability relative to vehicle control; higher = less host cell toxicity; conditions: 5 µM; 72 h; oxygen 21 %

Row | SMILES | uninfected host cell viability
1 | Cc1[nH]c(/C=C2\C(=O)Nc3ccc(S(=O)(=O)Cc4c(Cl)cccc4Cl)cc32)c(C)c1C(=O)N1CCC[C@@H]1CN1CCCC1 | 89.5 ± 2.3%
2 | N#Cc1ccccc1OCC(O)CNCCNC(=O)Nc1ccccc1 (stereo unspecified) | 86.9 ± 1.3%
3 | Cc1ccc2c(c1)c1c3n2CCNC3CCC1 (stereo unspecified) [Pirlindole mesylate] | 88 ± 6.3%
4 | NCCNC(=O)c1ccc(Cl)cn1 [Lazabemide hydrochloride] | 94.7 ± 1.2%
5 | CN(C)CCCSC(=N)N [Dimaprit dihydrochloride] | 95.8 ± 1.1%
6 | COc1ccc2[nH]c([S+]([O-])Cc3ncc(C)c(OC)c3C)nc2c1 (stereo unspecified) [Omeprazole] | 85.1 ± 2.2%
7 | Nc1[nH]nc2nnc(-c3c(-c4ccccc4)nn4ccccc34)cc12 | 94.685 ± 0.091%
8 | CCCCC/N=c1\ccn(Cc2ccccc2)c2ccccc12 | 83.1 ± 2.5%
9 | COc1ccc(-c2nc(-c3ccc(-c4cccc(Cl)c4)o3)[nH]c2-c2ccc(OC)cc2)cc1 [Neurodazine] | 80.3 ± 5.1%
10 | N[C@@H](C(=O)O)c1ccc(C(=O)O)c(C(=O)O)c1 | 89 ± 7.8%
11 | CCCCNC(=O)[C@@H]1Cc2ccccc2N1C(=O)[C@@H](N)CC [Butabindide oxalate] | 88.3 ± 5.3%
12 | Nc1nc(NCC2CCC(CNS(=O)(=O)c3cccc4ccccc34)CC2)nc2ccccc12 (stereo unspecified) | 58.6 ± 2.7%
13 | C[C@H](NC(=O)c1sccc1OCc1ccc(Cl)cc1)c1ccccc1 | 115 ± 1.5%
14 | CC(C)n1nnc2cc(C(=O)O)ccc21 | 100 ± 2.3%
15 | CC(Cc1ccccc1)(NC(=O)CN)c1ccccc1 (stereo unspecified) [Remacemide hydrochloride] | 85.5 ± 1.2%
16 | Nc1nc2c(cnn2CCc2ccccc2)c2nc(-c3ccco3)nn12 | 96.8 ± 2.3%
17 | CC(C)Oc1cccc(-n2c(CCc3c[nH]c4ccc(Br)cc34)nc3ccccc3c2=O)c1 | 92.8 ± 5.5%
18 | CC1(CN2CCC(n3c(=O)[nH]c4ccccc43)CC2)OCc2ccccc2-n2cccc21 (stereo unspecified) | 94.4 ± 2%
19 | NC(C(=O)O)c1ccc(C(=O)O)c(C(=O)O)c1 (stereo unspecified) | 83.7 ± 3.5%
20 | O=C(NC(NC(=S)Nc1ccc(F)c([N+](=O)[O-])c1)C(Cl)(Cl)Cl)C(c1ccccc1)c1ccccc1 (stereo unspecified) | 86.1 ± 11%
21 | Cn1cnnc1Sc1c([N+](=O)[O-])ncn1C | 89.361 ± 0.008%
22 | Nc1ncnc2n[nH]c(Nc3ccc(F)cc3)c12 | 80.93 ± 0.35%
23 | CC(C1=C(CCN(C)C)Cc2ccccc21)c1ccccn1 (stereo in doubt) [(S)-(+)-Dimethindene maleate] | 94.3 ± 0.97%

Row | SMILES | uninfected host cell viability
24 | C[S+]([O-])c1ccc(-c2nc(-c3ccc(F)cc3)c(-c3ccncc3)[nH]2)cc1 (stereo unspecified) | 89.4% and 88.6%
25 | COc1cc(NC(=O)c2ccccn2)ccc1Cl | 95.9 ± 2.8%
26 | COc1ccc(NS(=O)(=O)c2ccc(I)cc2)cc1N1CCN(C)CC1 | 81.6 ± 2.9%
27 | CNC(=O)[C@H]1O[C@@H](n2cnc3c(NCc4cccc(I)c4)ncnc32)[C@H](O)[C@@H]1O | 80.94 ± 0.44%
28 | Cc1cc(C)cc(C(=O)N(C)[C@H](Cc2ccc(-c3ccccc3)cc2)C(=O)N[C@@H](Cc2c[nH]c3ccccc23)C(=O)O)c1 | 83.95 ± 0.62%
29 | CC(O)(C(=O)Nc1ccc(S(=O)(=O)c2ccccc2)cc1)C(F)(F)F (stereo unspecified) | 99.7 ± 2.5%
30 | FC(F)(F)c1cccc(-c2noc(-c3cc(-c4ccccc4)c(C(F)(F)F)s3)n2)c1 | 90.4 ± 2.4%
31 | CCC(=O)NC1Cc2ccccc2C(c2ccccc2)C1 (stereo unspecified) | 99.58 ± 0.97%
32 | CN(Cc1ccccc1)C(=O)[C@H](Cc1ccc2ccccc2c1)NC(=O)[C@@H]1C[C@@H](O)CN1C(=O)c1cn(C)c2ccccc12 | 83.97 ± 0.68%
33 | NC(=O)N1C(=O)/C(=C(\O)c2cccs2)c2cc(Cl)ccc21 [Tenidap] | 89.1 ± 2%
34 | CCCCCCCCCCCCCCCC(=O)C(F)(F)F | 91.66 ± 0.55%
35 | CN1CC(=O)N=C1NC(=O)Nc1cccc(Cl)c1 [Fenobam] | 80.93 ± 0.68%
36 | CCCCN1CCCC1CNC(=O)c1cc(C#N)c2ccccc2c1OC (stereo unspecified) [Nafadotride] | 84.8 ± 2.4%
37 | CC(C)c1ccccc1S(=O)(=O)c1cc(N)c2ncccc2c1[N+](=O)[O-] | 73.2 ± 0.84%
38 | CS(=O)(=O)Nc1c(O)ccc2c1CCCC2C1=NCCN1 (stereo unspecified) | 84.9 ± 2.8%
39 | C=C1/C(=C\C=C2/CCC[C@]3(C)[C@@H]([C@H](C)/C=C/[C@@H](O)C4CC4)CC[C@@H]23)C[C@@H](O)C[C@@H]1O [Calcipotriol] | 83.9 ± 3.1%
40 | O=C(O)COc1cccc(-c2ocnc2-c2nc(-c3ccccc3)c(-c3ccccc3)o2)c1 | 105 ± 3.5%
41 | c1ccc(C(O[C@@H]2CCCN(CCc3ccc4c(c3)OCO4)C2)c2ccccc2)cc1 [Zamifenacin fumarate] | 90.5 ± 1%
42 | c1ccc2oc(C3=NCCN3)cc2c1 [2-BFI hydrochloride] | 84.5 ± 0.93%
43 | COc1cc(Br)c(S(=O)(=O)Nc2ccc(Cl)c(O[C@@H]3CCN(C)C3)c2)cc1OC | 96.9 ± 3%
44 | CCn1c(=O)[nH]c2ccccc21 | 95.8 ± 5.6%
45 | O=c1oc(-c2ccc(C(F)(F)F)cc2)nn1Cc1cc(Cl)ccc1O | 95.1 ± 1%
46 | CCCCC[C@H](O)/C=C/[C@H]1[C@H](O)CC(=O)[C@@H]1CCCCCCC(=O)O [Alprostadil] | 91.7 ± 4.5%

Row | SMILES | uninfected host cell viability
47 | c1cc2c3c(c1)c1c(n3CCNC2)CCCC1 [WAY 629 hydrochloride] | 89.6 ± 5.6%
48 | CCc1cc2c(c(CC)n1)CCC(=O)N2Cc1ccc(-c2ccccc2-c2nn[nH]n2)cc1 [ZD 7155 hydrochloride] | 94.11 ± 0.49%
49 | N[C@H](C(=O)O)c1ccc(O)c(C(=O)O)c1 [(S)-3-Carboxy-4-hydroxyphenylglycine] | 83.1 ± 0.11%
50 | COc1ccc([C@@H]2CNC(=O)C2)cc1OC1CCCC1 [(R)-(-)-Rolipram] | 82.9 ± 1%
51 | Cc1nn(C)c2nc(NNC(=O)Nc3cc(Cl)nc(Cl)c3)cc(C(C)C)c12 | 89.2 ± 3.1%
52 | CCN(CC)CCCC(C)Nc1nc(C)cc(Nc2ccc3nc(C)cc(N)c3c2)n1 (stereo unspecified) | 80.4 ± 1.2%
53 | COC(=O)C[C@](O)(CCCC(C)(C)O)C(=O)O[C@@H]1C(OC)=C[C@]23CCCN2CCc2cc4c(cc2[C@H]13)OCO4 [Homoharringtonine] | 28.6 ± 2.8%
54 | CC[C@@H]1Cn2c(c3nc(-c4ccccc4)nc-3n(C)c2=O)N1 | 89.2 ± 4.1%
55 | Cc1c(C(=O)N(C)C2CCCCC2)sc2nc3ccc(N)cc3n12 | 83.6 ± 2.2%
56 | C[C@H](NC[C@H](O)CP(=O)(O)Cc1ccccc1)c1ccc(Cl)c(Cl)c1 | 87.23 ± 0.39%
57 | COc1ccc(NC(=O)c2cc(OCCCN(C)C)nn2Cc2ccccc2)cc1 [CFM 1571 hydrochloride] | 81.7 ± 2%
58 | CNC(=O)[C@@H](Cc1ccccc1)N(C)C(=O)[C@@H](Cc1ccc2ccccc2c1)N(C)C(=O)/C=C/CC(C)(C)N [Tabimorelin] | 79.1 ± 1.2%
59 | CC1c2ccccc2CN1CC1=NCCN1 (stereo unspecified) | 89 ± 2.3%
60 | CN(CCOc1ccc(-c2ccc3c(c2)OCO3)cc1C(C)(C)C)CC(=O)O | 89.62 ± 0.17%
61 | NC(=O)N1c2ccccc2CC(O)c2ccccc21 (stereo unspecified) [Licarbazepine] | 86.1 ± 1.1%
62 | CCC(NC(C)C)C(O)c1ccc(O)c2[nH]c(=O)ccc12 (stereo unspecified) [Procaterol hydrochloride] | 87.5 ± 1.7%
63 | CC(C)c1ccc2c(c1)CC[C@H]1[C@](C)(CN)CCC[C@]21C [Lylamine hydrochloride] | 87.8 ± 1.4%
64 | O=C(c1ccc(F)cc1)C1CCN(CCn2c(=S)[nH]c3ccccc3c2=O)CC1 [Altanserin hydrochloride] | 83.2 ± 2.8%
65 | O=C(O)CC/C=C\C[C@H]1CO[C@@H](c2ccccc2Cl)O[C@H]1c1ccccc1O | 98.6 ± 1.1%
66 | CC(C)[C@H](NS(=O)(=O)c1ccc(-c2ccc(Br)cc2)cc1)C(=O)O | 87.2 ± 2.2%
67 | CC(=O)NCCc1c(Cc2ccccc2)[nH]c2ccccc12 [Luzindole] | 101 ± 4.8%
68 | COC(=O)C1=C(C)NC(C)=C(C(=O)OC(C)C)C1c1cccc2nonc12 (stereo unspecified) [Isradipine] | 104 ± 7.9%
69 | O=C(c1ccc(Nc2nccc(-c3cc4ccccc4s3)n2)cc1)N1CCC(N2CCCC2)CC1 | 14.9 ± 0.68%

Row | SMILES | uninfected host cell viability
70 | Cc1cc(C)c(S(=O)(=O)Nc2cccc(C(F)(F)F)c2)c(C)c1 | 82.4 ± 6.6%
71 | COc1ccc2cccc(N3CCN(CCNC(=O)c4ccc(F)cc4)CC3)c2c1 | 82.7 ± 4%
72 | COC(=O)C1=C(C)NC(C)=C([N+](=O)[O-])[C@H]1c1ccccc1C(F)(F)F | 68.2 ± 1.7%
73 | Cc1cc(Cn2cnc3c2CC(C(=O)O)N(C(=O)C(c2ccccc2)c2ccccc2)C3)ccc1N(C)C (stereo unspecified) | 82.1 ± 3.1%
74 | c1nc(CC2CCNCC2)c[nH]1 [Immepip dihydrobromide] | 81.5 ± 3.3%
75 | O=C(NCCCN1CCCCCC1)C(c1ccccc1)C1CCCCC1 (stereo unspecified) | 88.8 ± 4.6%
76 | O=S(=O)(c1cccc2cnccc12)N1CCCNCC1 [Fasudil hydrochloride] | 90.57 ± 0.53%
77 | COCCNC(=O)COc1ccc(OCCNC[C@H](O)COc2ccccc2)cc1 [ZD 7114 hydrochloride] | 83.8 ± 2.3%
78 | O=C1NC(=O)c2cc(Nc3ccccc3)c(Nc3ccccc3)cc21 | 93.23 ± 0.27%
79 | CCOCC(O)COc1ccc(NC(=O)CC[S+](C)C)cc1 (stereo unspecified) [Suplatast tosylate] | 97.7 ± 1.6%
80 | CCCCCCCCCCCCCCCCn1cc[n+](Cc2ccccc2)c1C | 32 ± 6.6%
81 | Nc1c(Br)cc(Br)cc1CN[C@H]1CC[C@H](O)CC1 [Ambroxol hydrochloride] | 83.8 ± 1.4%
82 | CNc1cc(OC)c(C(=O)NC2CCN(Cc3ccccc3)C2C)cc1Cl (stereo unspecified) [Nemonapride] | 86.9 ± 6.9%
83 | O=C(O)C=C1CCCc2ccccc2C1O (stereo unspecified) | 83.32 ± 0.084%
84 | OC(c1ccccc1)C1CCN(CCc2ccccc2)CC1 (stereo unspecified) | 101 ± 7.3%
85 | COc1cc2ncn(-c3cc(OCc4ccccc4C(F)(F)F)c(C(N)=O)s3)c2cc1OC | 83.8 ± 1.1%
86 | CC(C)[C@H]1c2ccc(F)cc2CC[C@@]1(CCN(C)CCCc1nc2ccccc2[nH]1)OC(=O)C1CC1 [NNC 55-0396 dihydrochloride] | 15.68 ± 0.031%
87 | CC1=C(C(=O)OCCN(Cc2ccccc2)c2ccccc2)C(c2cccc([N+](=O)[O-])c2)C(P2(=O)OCC(C)(C)CO2)=C(C)N1 (stereo unspecified) [Efonidipine hydrochloride monoethanolate] | 98.4 ± 7.4%
88 | O=C(O)Cc1cccc(OCCCN(Cc2cccc(C(F)(F)F)c2Cl)CC(c2ccccc2)c2ccccc2)c1 [GW 3965 hydrochloride] | 99.5 ± 3.2%
89 | N[C@@H](Cn1ccc(=O)n(Cc2ccccc2C(=O)O)c1=O)C(=O)O | 84.8% and 85.7%
90 | Cc1cc(/C(=C/Nc2ccc(Cl)cc2)C(=O)Nc2ccc(Cl)cc2)on1 | 86.9 ± 4.8%
91 | CN1Cc2c(C(=O)OC(C)(C)C)ncn2-c2ccsc2C1=O | 97.9 ± 4.9%
